Shown are actives, neighbours in structure and some others; about 1.8% of the full set was active somewhere.
NPR1 activator: GC-A (human) enzyme activation | P16066 | HEK293 GC-A cells, cGMP TR-FRET, EC30 ANP; 0% at EC30 ANP, 100% saturating ANP | activation, % at 10 µM | 370,000 compounds, 0.14% hits | AID 1671463; in the data active means activation above about 40%
Target sequence (P16066 whole entry, looked up): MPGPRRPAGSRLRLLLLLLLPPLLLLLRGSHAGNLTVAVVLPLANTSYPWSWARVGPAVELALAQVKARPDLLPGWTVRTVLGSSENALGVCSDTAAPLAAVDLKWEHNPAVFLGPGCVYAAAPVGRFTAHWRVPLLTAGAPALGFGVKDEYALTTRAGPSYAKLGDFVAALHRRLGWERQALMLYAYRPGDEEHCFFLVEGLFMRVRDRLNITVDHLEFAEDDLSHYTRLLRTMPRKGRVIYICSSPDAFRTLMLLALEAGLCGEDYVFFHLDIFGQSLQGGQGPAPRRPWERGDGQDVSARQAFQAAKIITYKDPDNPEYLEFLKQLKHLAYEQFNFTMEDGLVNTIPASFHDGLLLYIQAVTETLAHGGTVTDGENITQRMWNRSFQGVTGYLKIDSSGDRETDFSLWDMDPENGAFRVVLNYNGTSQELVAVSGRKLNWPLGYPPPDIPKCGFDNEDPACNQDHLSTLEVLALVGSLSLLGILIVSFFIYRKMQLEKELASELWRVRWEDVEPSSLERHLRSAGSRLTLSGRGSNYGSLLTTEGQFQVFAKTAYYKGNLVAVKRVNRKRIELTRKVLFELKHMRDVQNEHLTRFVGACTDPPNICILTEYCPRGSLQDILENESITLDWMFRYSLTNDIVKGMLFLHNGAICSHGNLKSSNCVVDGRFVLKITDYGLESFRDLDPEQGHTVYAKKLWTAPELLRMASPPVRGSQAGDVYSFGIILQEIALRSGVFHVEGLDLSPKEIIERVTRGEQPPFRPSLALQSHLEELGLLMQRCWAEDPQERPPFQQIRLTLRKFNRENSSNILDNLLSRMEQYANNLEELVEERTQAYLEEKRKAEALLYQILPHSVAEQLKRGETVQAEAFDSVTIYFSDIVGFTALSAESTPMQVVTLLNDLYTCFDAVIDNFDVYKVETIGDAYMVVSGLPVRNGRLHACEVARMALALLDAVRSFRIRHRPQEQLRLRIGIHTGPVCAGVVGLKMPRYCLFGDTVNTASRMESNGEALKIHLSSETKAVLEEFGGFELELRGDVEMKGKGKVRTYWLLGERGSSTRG
NPR2 activator: GC-B (human) receptor activation; HEK293-GC-B cells, CNP EC30, cGMP TR-FRET; 0% at EC30 CNP, 100% saturating CNP; activation, % at 10 µM; 370,000 compounds, 0.11% hits;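 active means activation at 10 µM reaching about 35% in either raw or pattern-adjusted values, limit read from the data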
MsrA inhibitor: bovine MsrA inhibition; purified bovine MsrA, absorbance read-out; 360,000 compounds, 0.75% hits; inhibition, % at 15.5 µM; AID 651718; in the data active means inhibition above about 4.5%
bovine MsrA act: bovine methionine sulfoxide reductase A activation; activation, % at 10.6 µM; purified bovine MsrA, absorbance read-out; 360,000 compounds, 0.3% hits; in the data active means activation above about 7.5%
HTR2A ag: activates the mouse 5-HT2A serotonin receptor. 360,000 compounds, 0.66% hits. activation, % at 7.6 µM. P35363. CHO-K1 mHTR2A beta-arrestin complementation, luminescence; percent of 30 µM serotonin response;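 active means activation above a run cutoff, the mean activation of all tested compounds plus 3 SD, cut at about 14% in these data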
OPRM1 ag: OPRM1 agonism in mouse HTR2A counterscreen; shares compounds with HTR2A ag; U2OS OPRM1 beta-arrestin PathHunter, luminescence; DMSO 0%, DAMGO 9.3 µM 100%; 2,300 compounds, 5.3% hits; activation, % at 9.3 µM; AID 624380;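 active means mean activation above the mean of DMSO-only wells plus 3 SD, cut at about 0.5% in these data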
m5-HT2A ag conf: confirmation of mouse HTR2A serotonin receptor agonists. 2,300 compounds, 19% hits. CHO-K1 PathHunter beta-arrestin recruitment, luminescence; DMSO 0%, 30 µM serotonin 100%. shares compounds with HTR2A ag. AID 624381. activation, % at 7.6 µM;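 active means mean activation across triplicates above the hit threshold derived in the original primary screen, cut at about 15% in these data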
Hits are given with their value; . = inactive; / = no result shown.

SMILES	NPR1 activator	NPR2 activator	MsrA inhibitor	bovine MsrA act	HTR2A ag	OPRM1 ag	m5-HT2A ag conf
C[C@@H]1CN([C@H](C)CO)S(=O)(=O)c2ccc(C#Cc3ccccc3F)cc2O[C@H]1CN(C)C(=O)c1ccc2c(c1)OCO2	.	.	.	.	20	.	32
COC(=O)[C@H](CC(C)C)N(Cc1cn(Cc2ccccc2)nn1)S(=O)(=O)c1ccc(F)cc1Br	.	.	/	/	/	/	/
CCCCOc1ccc(C(=O)n2ccc3ccc(-c4ccc5ccn(Cc6ccc(OC)cc6)c5c4)cc32)cc1	.	.	/	/	/	/	/
O=C(c1ccccc1)N(Cc1ccccc1)c1ccccn1	.	.	.	.	.	/	/
COc1ccccc1C(=O)NC(=O)COC(=O)C1(C)CC1(Cl)Cl (stereo not given)	.	.	.	.	18.0	.	.
Nc1nc(=S)c2ncn(C3OC(CO)C(O)C3O)c2[nH]1 (stereo not given)	.	.	.	.	.	/	/
Cc1cc(-c2ccc(Cl)cc2)n2nc(N)nc2n1	.	.	.	.	.	/	/
O=C(c1cccc(F)c1F)N(Cc1ccccn1)CC1CCCO1 (stereo not given)	.	.	/	/	/	/	/
CC(C)=CCC/C(C)=C/C[C@]12C[C@H](C(=O)O)N(C(=O)OC(C)(C)C)[C@@H]1N(C(=O)OC(C)(C)C)c1ccccc12	.	.	/	/	/	/	/
O=C(N1CCC(n2nc(-c3ccccc3)oc2=O)CC1)C1(c2ccccc2)CCCC1	.	.	/	/	/	/	/
O=C(NCCc1c[nH]c2ccccc12)OCc1cn(Cc2cc(F)ccc2F)nn1	.	.	/	/	/	/	/
CC(C)N1CCc2c(sc(NC(=O)C(F)(F)F)c2-c2nc3ccccc3s2)C1	.	.	/	/	/	/	/
CN1OC[C@@H]2CN(Cc3cc(Cl)cc(Cl)c3)[C@H](c3cccc(Oc4ccccc4)c3)C[C@@H]21	.	.	.	.	15	.	.
COc1cc(OC)c(NC(=O)c2cncn2-c2ccc(F)cc2)cc1Cl	.	.	.	.	14.8	.	.
NCCc1ccc(O)c(O)c1	.	.	.	.	41.6	.	140.2
CSc1ccc(NC(=O)N2CCN(c3nc4ccccc4s3)CC2)cc1	.	.	.	.	18	0.5	.
C=CCn1c2ccccc2c2nnc(SCC(N)=O)nc21	.	.	.	.	.	/	/
CCCCCc1cc(=O)oc2c(C(CCN3CCCC3)c3ccc(N(C)C)cc3)c(OC)cc(OC)c12 (stereo not given)	.	.	.	.	.	/	/
CC(C)/C=C1\CCCCC1N(C)C(=O)NC(C)C (stereo not given)	.	.	.	.	28	.	.
COCC(=O)Nc1ccc2c(c1)[C@H]1C[C@@H](CC(=O)NCC3CC3)O[C@H](CO)[C@H]1O2	.	.	.	/	/	/	/
c1ccc(Nc2nc(Nc3ccccc3)nc(N3CCNCC3)n2)cc1	.	.	.	.	20	.	.
O=c1nc(/C=C/c2ccc(O)c(O)c2)oc2ccccc12	/	/	/	.	.	/	/
COc1ccc(OC)c(/C=C/C(=O)OCC(=O)NC2CCCCCCC2)c1	.	.	.	.	16	.	.
COC(=O)c1cc2n3ccccc3c(C)c(-c3ccccc3)c-2c1C(=O)OC	.	.	.	.	18.4	.	.
Cc1ccc(NC(=O)Nn2cnnc2)cc1	.	.	.	.	16	.	.
SMILES	NPR1 activator	NPR2 activator	MsrA inhibitor	bovine MsrA act	HTR2A ag	OPRM1 ag	m5-HT2A ag conf
CC(=O)c1ccc(NC(=O)c2ccc3c(=O)n4c(nc3c2)CCCCC4)cc1	.	.	.	.	.	/	/
COC(=O)C1CN(C2CC2)CCS(=O)(=O)N1Cc1cn(Cc2ccc(OC)cc2)nn1 (stereo not given)	.	.	/	/	/	/	/
Cc1ccc2nc(NC(=O)c3ccc(Br)o3)sc2c1	.	.	.	.	.	/	/
Cc1cc(C(=O)CSc2nc3ccccc3[nH]2)c(C)n1CC1CCCO1 (stereo not given)	.	.	.	.	25	.	.
N#CC1=C(N)Oc2cc(O)ccc2C1c1cccnc1 (stereo not given)	.	.	.	.	.	/	/
CSCCC(c1nc2ccccc2[nH]1)n1c(-c2cc(C(F)(F)F)cc(C(F)(F)F)c2)nc2ccccc21 (stereo not given)	.	.	.	/	19	0.8	.
CN(C)c1ccc(C(C(=O)NCc2ccccc2)N(Cc2ccco2)C(=O)c2snc(C(N)=O)c2N)cc1 (stereo not given)	.	.	.	.	16.2	.	.
C=C(C)CSc1nc2ncccc2[nH]1	.	.	.	.	22	.	.
CC(C)(C)OC(=O)CNC(=O)c1[nH]cnc1C(=O)NCC(=O)OCc1ccccc1	.	.	.	.	14.7	.	.
N#Cc1ccc(-c2cccnc2)nc1SCc1ccc(Cl)c(Cl)c1	.	.	.	.	.	/	/
O=S1(=O)c2ccc(N3CCN(Cc4ccccc4F)CC3)cc2Oc2ccccc2CN1Cc1cn(Cc2cccc(F)c2)nn1	.	.	/	/	/	/	/
Cc1ccc(-n2c(SCC(=O)c3ccc(F)cc3)nnc2-c2cnccn2)cc1	.	.	/	/	/	/	/
COc1cc2c(cc1OC)CN(C(=O)C(C)(C)C)CC2	.	.	.	.	16.8	.	.
CC(COc1cccc(Br)c1)CN1CCC(C(O)(c2ccccc2)c2ccccc2)CC1 (stereo not given)	.	.	/	/	/	/	/
CCOC(=O)c1[nH]cnc1C(=O)N1CCN(C(=O)OC(C)(C)C)CC1	.	.	.	.	18	.	.
CCOC(=O)Nc1ccc2c(c1)N(C(=O)CN(CC)CC)c1ccccc1CC2	.	.	.	.	.	/	/
CN1CCC(=NNC(=O)CN(c2ccc([N+](=O)[O-])cc2)S(=O)(=O)c2ccccc2)CC1	.	.	.	.	17	.	.
COc1ccc(Cl)cc1S(=O)(=O)N1CCN=C1C	.	.	.	.	24	.	.
CN(CCOc1ccc(Cl)cc1)C(=O)c1cc(S(=O)(=O)N2CCOCC2)ccc1N1CCCC1	.	.	.	.	19.3	.	.
COc1ccc(CCNC(=O)CC(C)S(=O)(=O)c2ccc3c(c2)NC(=O)CO3)cc1OC (stereo not given)	.	.	.	.	15.3	.	.
O=C(Nc1ccc(Cl)c(S(=O)(=O)N2CCOCC2)c1)c1ccc2c(c1)OCCO2	.	.	.	.	.	/	/
Cc1onc(-c2ccccc2)c1C(=O)Nc1ccc(NC(=O)c2c(-c3ccccc3)noc2C)cc1	.	.	.	.	19	.	.
CC(C)[C@H](NC(=O)C1CC(=O)N(c2ccc3c(c2)OCCO3)C1)C(=O)NC1CCCC1 (stereo not given in full)	.	.	.	.	22	.	.
